In PubChem BioAssay one finds z-score data, which are given here for 36 compounds.

Each structure is given as a SMILES string. Values without a mark were called inactive.

The test can be described thus: optical density change of DRC41 E. coli – strain DRC41, OD650, 24 h, E. coli filamentation project, primary screen (AID 1093).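 Also: MC1000 strain lacking acrAB efflux and sulA so SOS filamentation is blocked; test concentration not given here.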 Conditions: E. coli DRC41 growth, higher = more signal, called active from +8 up or from −8 down.
With `CC(C)CN1CCc2nc(-c3ccccc3)c3c(c2C1)CO[C@@H](C)C3`, the z-score is 0.801.

`COCC#Cc1ccc([C@@H]2N[C@H](C(=O)O)CC[C@H]2C)cc1`: the z-score is 0.874.

For the compound `C[C@@H](c1ccccc1)N1C(=O)[C@H]2[C@H]3[C@H](O)[C@H](O)CC(=NOC[C@@H](O)COCc4ccco4)[C@H]3CC[C@H]2C1=O`, the z-score is -0.378.

In the case of `CCOC(=O)[C@H](CC(C)C)NC(=O)CCC1CC(OC(=O)NCc2ccc3c(c2)OCO3)CC2(CCCC(COC(=O)NCCc3ccc(Cl)cc3)O2)O1` (stereo partly specified), the z-score was 0.544.

`C#CCCCON=C1C[C@@H](O)[C@@H](O)[C@@H]2[C@@H]3C(=O)N(C4CCCCC4)C(=O)[C@@H]3CC[C@@H]12`: the z-score was 0.862.

For the compound `CC(C)=CCCC(C)=CCON=C1C[C@@H](O)[C@@H](O)[C@@H]2[C@@H]3C(=O)N(c4cccc(Oc5ccccc5)c4)C(=O)[C@@H]3CC[C@H]12`, the z-score is 0.204.

For the compound `COc1ccc(O[C@H]2C=C[C@@H](C#Cc3ccccc3)O[C@@H]2CO)cc1`, the z-score is 1.3.

Take `CCCNC(=O)OC[C@H]1O[C@H](CCON=C[C@@H](NS(=O)(=O)c2ccc(C)cc2)[C@H](C)C=CCC(=O)OC)C=C[C@@H]1Oc1ccc(OC)cc1`: the z-score is -0.0353.

For `COC(=O)[C@H](C)NC(=O)CCC1CC(OC(=O)NCc2cccc3ccccc23)CC2(CCCC(COC(=O)NCCCN3CCCC3=O)O2)O1` (stereo partly specified), the z-score is -1.25.

On to `COC(=O)[C@H](C)NC(=O)CCC1CC(OC(=O)NCCc2ccc(F)cc2)CC2(CCCC(COC(=O)NCC3CCCCC3)O2)O1` (stereo partly specified), for which the z-score was -0.718.

Turning to `COC(=O)[C@H](C)NC(=O)CCC1CC(OC(=O)NCc2ccc3c(c2)OCO3)CC2(CCCC(COC(=O)NCCc3ccc(Cl)cc3)O2)O1` (stereo partly specified), the z-score is 0.181.

`COc1ccc(COC(=O)NN=C2C[C@@H](O)[C@@H](O)[C@@H]3[C@@H]4C(=O)N([C@@H](C)c5ccccc5)C(=O)[C@@H]4CC[C@@H]23)cc1`: the z-score was 0.918.

For the compound `COc1ccc(O[C@H]2C=C[C@@H](c3ccccc3)O[C@@H]2COC(=O)CCC(C)=NOC[C@@H](O)COCc2ccco2)cc1`, the z-score is -0.541.

For the compound `CCN1C(=O)[C@H]2[C@H]3[C@H](O)[C@H](O)CC(=NOCC(C)C)[C@H]3CC[C@H]2C1=O`, the z-score was 0.769.

Regarding `CC(=O)OC[C@H]1O[C@H](C#CCC2CCCCC2)C=C[C@@H]1OC(C)=O`, the z-score is 1.1.

With `CCN1C(=O)[C@H]2[C@H]3[C@H](O)[C@H](O)CC(=NOC[C@@H](O)[C@H]4O[C@@H]5OC(C)(C)O[C@@H]5[C@H]4O)[C@@H]3CC[C@H]2C1=O`, the z-score is 0.454.

Consider `C[C@@H]1CC[C@@H](C(=O)O)N[C@H]1c1cccc(N2CCOCC2)c1`, for which the z-score was 1.64.

`CCOC(=O)NN=C1C[C@@H](O)[C@@H](O)[C@@H]2[C@@H]3C(=O)N(c4ccc(F)cc4F)C(=O)[C@@H]3CC[C@H]12`: the z-score was 0.786.

With `CCC1=NOC(CCC2CC(OC(=O)NCc3cccc4c3OCO4)CC3(CCCC(COC(=O)NCCc4ccc(Cl)cc4)O3)O2)C1` (stereo unspecified), the z-score was 0.812.

As for `CCOC(=O)CCN1C(=O)[C@H]2[C@H]3[C@H](O)[C@H](O)CC(=NO[C@@H]4O[C@H](CO)[C@@H](O)[C@H](O)[C@H]4O)[C@@H]3CC[C@H]2C1=O`, the z-score was 0.283.

Turning to `CCOC(=O)[C@H](CC(C)C)NC(=O)CCC1CC(OC(=O)NCc2ccc3c(c2)OCO3)CC2(CCCC(COC(=O)NCc3ccccc3)O2)O1` (stereo partly specified), the z-score was 0.314.

Consider `CC(C)C(=O)N[C@H]1CCCN1C(=O)C=Cc1ccccc1`, for which the z-score is 0.267.

On to `COC(=O)[C@H](C)NC(=O)CCC1CC(OC(=O)NCc2cccc3ccccc23)CC2(CCCC(COC(=O)NCc3ccccc3)O2)O1` (stereo partly specified), for which the z-score is -0.351.

`CCOC(=O)[C@H](CC(C)C)NC(=O)CCC1CC(OC(=O)NCCc2ccc(F)cc2)CC2(CCCC(COC(=O)NCc3cccc4ccccc34)O2)O1` (stereo partly specified): the z-score is 0.415.

Regarding `COC(=O)CC=C[C@@H](C)[C@@H](C=NOC(C)CN1CCCCc2nc(C)c(C)cc21)OC` (stereo partly specified), the z-score was -0.123.

On to `CCN1C(=O)[C@H]2[C@H]3[C@H](O)[C@H](O)CC(=NOC[C@@H](O)COCc4ccco4)[C@H]3CC[C@H]2C1=O`, for which the z-score is 0.316.

Consider `COCCNC(=O)OCC1CCCC2(CC(OC(=O)NCc3cccc4ccccc34)CC(CCC(=O)N[C@@H](C)C(=O)OC)O2)O1` (stereo partly specified), for which the z-score is 0.22.

Consider `CC(=O)OC[C@H]1O[C@@H](ON=C(C)CCN2CCCCc3nc(C)c(C)cc32)[C@H](OC(C)=O)[C@@H](OC(C)=O)[C@@H]1OC(C)=O`, for which the z-score was -0.871.

`O=C1C=C[C@@H](O)[C@@H]2[C@@H]3C(=O)N(c4cccc(Oc5ccccc5)c4)C(=O)[C@@H]3CC[C@@H]12`: the z-score is 0.533.

For the compound `CCOC(=O)[C@H](CC(C)C)NC(=O)CCC1CC(OC(=O)NCCc2ccc(F)cc2)CC2(CCCC(COC(=O)NCCOC)O2)O1` (stereo partly specified), the z-score was -1.02.

Regarding `CCN1C(=O)[C@H]2[C@H]3[C@H](O)[C@H](O)CC(=NOC(C)CN4CCCc5nc(C)c(C)cc54)[C@@H]3CC[C@H]2C1=O` (stereo partly specified), the z-score was 1.32.

Consider `CC(C)=CCCC(C)=CCON=C1[C@H]2CCn3c(=O)n(-c4ccccc4)c(=O)n3[C@H]2[C@H](O)[C@@H]2O[C@H]12`, for which the z-score is -1.1.

For the compound `O=C1C=C[C@@H](O)[C@@H]2[C@@H]3C(=O)N(Cc4ccccc4)C(=O)[C@@H]3CC[C@@H]12`, the z-score is 0.575.

Take `CCCCOC(OCCCC)C(O)CSc1ccc2ccccc2c1` (stereo unspecified): the z-score is -0.419.

Consider `CC[C@@H](c1ccccc1)n1c(=O)n2n(c1=O)[C@H]1[C@H](O)[C@@H]3O[C@@H]3C(=NOCc3ccccc3)[C@H]1CC2`, for which the z-score is -0.866.

On to `CC(CCN1CCCc2nc(C)c(C)cc21)=NOC[C@@H](C)[C@H](OCc1ccccc1)C(C)C`, for which the z-score was -0.287.
